Results: PubChem BioAssay (NCI)
This is part of a sample that, as a whole, favours compounds with a hit. Of some 83,000 tested, about 20% had one in any assay.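 Method: cells in 96-well plates; compound added at one concentration; 48 h incubation; percent growth measured; values under 10 scored active.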 Calls of active or inactive are those of the source.

Key:
Assay in all cases: NCI-60 one-dose screen, 48 h (100 = growth as untreated, 0 = no growth, -100 = all killed)
DU-145 prostate = conditions: 10 µM unless noted
K-562 leukemia = conditions: 10 µM unless noted
MALME-3M melanoma = conditions: 10 µM unless noted
MDA-MB-231 breast = conditions: 10 µM unless noted
RXF 393 renal = conditions: 10 µM unless noted
SF-268 CNS = conditions: 10 µM unless noted
SF-295 CNS = conditions: 10 µM unless noted
SF-539 CNS = conditions: 10 µM unless noted
UACC-257 melanoma = conditions: 10 µM
M14 melanoma = conditions: 10 µM unless noted
HCT-15 colon = conditions: 10 µM unless noted
HT29 colon = conditions: 10 µM unless noted
SNB-75 CNS = conditions: 10 µM unless noted
SNB-19 CNS = conditions: 10 µM unless noted
U251 CNS = conditions: 10 µM unless noted
PC-3 prostate = conditions: 10 µM unless noted
SK-MEL-5 melanoma = conditions: 10 µM unless noted
LOX IMVI melanoma = conditions: 10 µM unless noted
UACC-62 melanoma = conditions: 10 µM unless noted
SK-MEL-28 melanoma = conditions: 10 µM unless noted

Measured: growth

CC(=O)Nc1nc2c(s1)C1=CC[C@H]3[C@@H]4CC[C@H](C(C)=O)[C@@]4(C)CC[C@@H]3[C@@]1(C)CC2
active: K-562 leukemia 8.05% | RXF 393 renal -29.3% | SF-295 CNS -16.9%
inactive: DU-145 prostate 85.9% | MALME-3M melanoma 72.6% | MDA-MB-231 breast 57.7% | SF-268 CNS 90.2% | SF-539 CNS 40.2% | UACC-257 melanoma 73.2% | M14 melanoma 87% | HCT-15 colon 26.4% | HT29 colon 27.7% | SNB-75 CNS 47.8% | SNB-19 CNS 69% | U251 CNS 44.4% | PC-3 prostate 43% | SK-MEL-5 melanoma 93.6% | LOX IMVI melanoma 59.6%

NC(N)=NS(=O)(=O)c1ccc(N=NC2C(=O)NN(c3ccccc3)C2=O)cc1 (configuration not stated)
inactive: DU-145 prostate 104% | K-562 leukemia 107% | MALME-3M melanoma 101% | MDA-MB-231 breast 94.9% | RXF 393 renal 106% | SF-268 CNS 102% | SF-295 CNS 104% | SF-539 CNS 94.8% | UACC-257 melanoma 120% | M14 melanoma 99.5% | HCT-15 colon 101% | HT29 colon 112% | SNB-75 CNS 84.1% | SNB-19 CNS 98.9% | U251 CNS 103% | SK-MEL-5 melanoma 98.9% | UACC-62 melanoma 96.1% | LOX IMVI melanoma 96.6% | SK-MEL-28 melanoma 111%

Cn1cc(-c2nnc(N)nc2-c2cn(C)c3ccc(F)cc23)c2cc(F)ccc21
inactive: DU-145 prostate 95.6% | K-562 leukemia 101% | MALME-3M melanoma 107% | MDA-MB-231 breast 94.6% | RXF 393 renal 104% | SF-268 CNS 78.5% | SF-295 CNS 113% | SF-539 CNS 96.4% | UACC-257 melanoma 101% | M14 melanoma 101% | HCT-15 colon 91.8% | HT29 colon 63.3% | SNB-75 CNS 64.4% | SNB-19 CNS 91% | U251 CNS 83.2% | SK-MEL-5 melanoma 91% | UACC-62 melanoma 94.6% | LOX IMVI melanoma 98.4%

C=C(C)[C@@H]1CC[C@]2(C(=O)NCCCN(CCC#N)CCC#N)CC[C@]3(C)[C@H](CC[C@@H]4[C@@]5(C)CCC(=O)C(C)(C)[C@@H]5CC[C@]43C)[C@@H]12
inactive: DU-145 prostate 109% | K-562 leukemia 88.4% | MALME-3M melanoma 102% | MDA-MB-231 breast 99.4% | RXF 393 renal 92.9% | SF-268 CNS 99.2% | SF-295 CNS 97.1% | SF-539 CNS 99.7% | UACC-257 melanoma 105% | M14 melanoma 101% | HCT-15 colon 96.4% | HT29 colon 106% | SNB-75 CNS 99.9% | SNB-19 CNS 88.9% | U251 CNS 97.7% | PC-3 prostate 93.1% | SK-MEL-5 melanoma 99.1% | LOX IMVI melanoma 99.3% | SK-MEL-28 melanoma 104%

CCN1C(=O)N(CC)C2SC(N/N=C/c3ccccc3F)=NC21 (configuration not stated)
active: K-562 leukemia 9.76% | SF-539 CNS -16.7% | HT29 colon 0.675%
inactive: DU-145 prostate 16.6% | MALME-3M melanoma 71.1% | MDA-MB-231 breast 24.1% | RXF 393 renal 46.4% | SF-268 CNS 45.4% | SF-295 CNS 11.6% | UACC-257 melanoma 61% | M14 melanoma 17.2% | HCT-15 colon 16.2% | SNB-75 CNS 21.5% | SNB-19 CNS 24.6% | U251 CNS 16.4% | SK-MEL-5 melanoma 11.1% | UACC-62 melanoma 37.6% | LOX IMVI melanoma 15.6% | SK-MEL-28 melanoma 54.8%

COc1ccc(-c2nc(SCCC(C)C)nc(N/N=C\c3ccc(O)cc3)c2C#N)cc1
inactive: DU-145 prostate 59.7% | K-562 leukemia 42.2% | MALME-3M melanoma 79.3% | MDA-MB-231 breast 54.2% | RXF 393 renal 78% | SF-268 CNS 55.7% | SF-295 CNS 91.6% | SF-539 CNS 35.1% | UACC-257 melanoma 111% | M14 melanoma 76.6% | HCT-15 colon 28.2% | HT29 colon 107% | SNB-75 CNS 77.2% | SNB-19 CNS 60.1% | U251 CNS 29.4% | PC-3 prostate 72.4% | SK-MEL-5 melanoma 89.2% | UACC-62 melanoma 93.9% | SK-MEL-28 melanoma 95%

COc1ccc(Cn2cc3c(c2-c2cc(OC)c(OC)c(OC)c2)CCCc2cnoc2-3)cc1
active: RXF 393 renal -2.75% | SF-295 CNS 5.29% | SF-539 CNS 2.82% | M14 melanoma 2.98% | SNB-75 CNS -17.6%
inactive: DU-145 prostate 17.4% | K-562 leukemia 10.2% | MALME-3M melanoma 57.5% | MDA-MB-231 breast 32.4% | SF-268 CNS 57.7% | UACC-257 melanoma 81.5% | HCT-15 colon 20.1% | HT29 colon 14.7% | SNB-19 CNS 23.1% | U251 CNS 28.6% | PC-3 prostate 44.4% | SK-MEL-5 melanoma 21.6% | LOX IMVI melanoma 35.8% | SK-MEL-28 melanoma 64.4%

COc1ccc(/C=N\NC(=O)c2ccc3nc(-c4ccc(Br)cc4)[nH]c3c2)cc1
active: MALME-3M melanoma -9.02% | RXF 393 renal -17.7% | SF-268 CNS 8.61% | U251 CNS -51.5% | LOX IMVI melanoma -26%
inactive: DU-145 prostate 16.5% | K-562 leukemia 11.6% | MDA-MB-231 breast 48.6% | SF-295 CNS 11% | SF-539 CNS 16.4% | UACC-257 melanoma 38.7% | M14 melanoma 24.7% | HCT-15 colon 48.1% | HT29 colon 17.5% | SNB-75 CNS 46.1% | SNB-19 CNS 19.2% | PC-3 prostate 20.8% | SK-MEL-5 melanoma 24.2% | SK-MEL-28 melanoma 13.8%

COc1cc(O)c2c(c1)/C=C/C[C@H](O)[C@H](O)C(=O)/C=C\C[C@H](C)OC2=O
inactive: SF-268 CNS 34.9% | SF-295 CNS 60.2% | SNB-19 CNS 52.3% | U251 CNS 34.6%
active: DU-145 prostate -2.78% | K-562 leukemia 9.06% | MALME-3M melanoma -20.3% | MDA-MB-231 breast -7.72% | RXF 393 renal -56.9% | SF-539 CNS -24.8% | UACC-257 melanoma -19.7% | M14 melanoma -22.7% | HCT-15 colon -47.5% | HT29 colon 1.76% | SNB-75 CNS -2.99% | SK-MEL-5 melanoma -57.9% | UACC-62 melanoma -16.3% | LOX IMVI melanoma -42.7% | SK-MEL-28 melanoma -3.57%

N/C(=N\OC(=O)CSc1nc2ccccc2s1)c1ccc2ccccc2c1
inactive: DU-145 prostate 103% | K-562 leukemia 102% | MALME-3M melanoma 105% | MDA-MB-231 breast 89.5% | RXF 393 renal 119% | SF-268 CNS 98.2% | SF-295 CNS 103% | SF-539 CNS 95.2% | UACC-257 melanoma 105% | M14 melanoma 98.6% | HCT-15 colon 101% | HT29 colon 103% | SNB-75 CNS 86.7% | SNB-19 CNS 99.9% | U251 CNS 96.4% | PC-3 prostate 93.6% | SK-MEL-5 melanoma 101% | LOX IMVI melanoma 99.8% | SK-MEL-28 melanoma 106%

O=C1c2c(c3c4cccnc4[nH]c3c3ccc4ccccc4c23)C(=O)N1CCN1CCNCC1
inactive: DU-145 prostate 74.8% | MALME-3M melanoma 92.3% | MDA-MB-231 breast 89.9% | RXF 393 renal 75.5% | SF-268 CNS 78.3% | SF-295 CNS 84.2% | SF-539 CNS 73.8% | UACC-257 melanoma 106% | M14 melanoma 64.4% | HT29 colon 57.9% | SNB-75 CNS 84% | SNB-19 CNS 76.3% | U251 CNS 56.2% | PC-3 prostate 66.8% | SK-MEL-5 melanoma 91.7% | UACC-62 melanoma 79.6% | SK-MEL-28 melanoma 108%
active: K-562 leukemia -35.5% | HCT-15 colon 3.44%

CSc1ccc(/C(=N/N=C(N)N)c2ccccc2)cc1
active: SF-295 CNS 5.99% | SF-539 CNS -8.23% | M14 melanoma 9.73% | SNB-75 CNS 6.66%
inactive: DU-145 prostate 15.2% | K-562 leukemia 25.2% | MALME-3M melanoma 50.6% | MDA-MB-231 breast 29.5% | RXF 393 renal 15.4% | SF-268 CNS 53.6% | UACC-257 melanoma 80.7% | HCT-15 colon 12.4% | HT29 colon 17% | SNB-19 CNS 29% | U251 CNS 29.2% | PC-3 prostate 35.4% | SK-MEL-5 melanoma 17.7% | LOX IMVI melanoma 13%

CCN(CC)CCN1C(=O)c2c(c3c4cc(Br)ccc4[nH]c3c3ccc4ccccc4c23)C1=O
active: DU-145 prostate -94.1% | K-562 leukemia -64.8% | MALME-3M melanoma -69.1% | MDA-MB-231 breast -65.3% | RXF 393 renal -77.3% | SF-268 CNS -42.2% | SF-295 CNS -89% | SF-539 CNS -96.9% | M14 melanoma -63.9% | HCT-15 colon -88.6% | HT29 colon -69.9% | SNB-19 CNS -92.7% | U251 CNS -86.3% | PC-3 prostate -80.9% | SK-MEL-5 melanoma -83.6% | SK-MEL-28 melanoma -70.1%
inactive: UACC-257 melanoma 103% | SNB-75 CNS 77% | UACC-62 melanoma 31.7%

C/C(=N\NC(=O)CSc1nc2sc3c(c2c(=O)n1-c1ccccc1)CCC(C)C3)c1ccc(Cl)cc1 (configuration not stated)
inactive: DU-145 prostate 22.8% | K-562 leukemia 16.5% | MALME-3M melanoma 29.1% | MDA-MB-231 breast 39.8% | SF-268 CNS 23.8% | SF-295 CNS 40.9% | SF-539 CNS 18.5% | UACC-257 melanoma 75% | HCT-15 colon 25.7% | HT29 colon 62.8% | SNB-75 CNS 41.5% | SNB-19 CNS 35.3% | U251 CNS 26.7% | PC-3 prostate 31.7% | SK-MEL-28 melanoma 25.4%
active: RXF 393 renal -23.3% | M14 melanoma -34% | SK-MEL-5 melanoma -14.9% | LOX IMVI melanoma 6.72%

Oc1ccc(CSc2nnc(-c3ccccc3)o2)c2cccnc12
active: SF-295 CNS 2.18% | UACC-257 melanoma 6.39% | SK-MEL-5 melanoma 6.95% | UACC-62 melanoma 5.32% | LOX IMVI melanoma 5.66%
inactive: DU-145 prostate 30% | K-562 leukemia 10.4% | MALME-3M melanoma 36.1% | MDA-MB-231 breast 47% | RXF 393 renal 24.5% | SF-268 CNS 21.8% | SF-539 CNS 13.2% | M14 melanoma 15.5% | HCT-15 colon 10.6% | HT29 colon 88.8% | SNB-19 CNS 17% | U251 CNS 10.9% | PC-3 prostate 21.8% | SK-MEL-28 melanoma 21.7%
